High-throughput results: PubChem BioAssay, National Center for Advancing Translational Sciences (NCATS)
IL-1B inflam inh: blocks inflammasome-driven IL-1 beta release | THP-1 LPS/ATP IL-1B secretion, AlphaLISA, 16 h; active compounds read low | activity change, % at 57.5 µM | hit rate 4.7% among 360,000; in the data active means activity change below about -50%; inconclusive means mostly about -30% to -49%
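Secreted IL-1B measured by AlphaLISA bead assay after 16 h compound exposure of THP-1 cells; compounds (final up to 57.5 uM) added 1 h before LPS (250 ng/mL) and ATP (1.25 mM) stimulation; lower signal means less secretion.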
TDP1 cell CPT: DT40-hTDP1 cell growth loss with CPT; Potency, µM (doses to about 46.2 µM), actives largely listed as inhibitors; hit rate 12% among 420,000; chicken DT40 Tdp1-/-;hTDP1 cells + 20 nM CPT, ATP luminescence, 48 h; further: nearly all actives have a fitted effect of over 55% in size
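Chicken DT40 Tdp1-/- cells complemented with human TDP1, 400 cells/well, exposed to compounds plus 20 nM camptothecin for at least 48 h at 37 C; viability read as ATP content by CellTiter-Glo luminescence.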
ClpP mod: qHTS Assay for Activators of ClpP. ATP-dependent Clp protease proteolytic subunit (Bacillus subtilis (strain 168)), P80244. AID 651965, 2013. Potency, µM (highest dose often 57.5 µM). purified B. subtilis ClpP, FRET peptide cleavage, 20 min. hit rate 1.9% among 340,000; active means well fitted falling curve with a large enough effect; inconclusive means small, poorly fitted or top-dose-only effect; inactive means no such curve, though single readings can be large or run the other way; further: the source files actives as falling curves though it sought activators and does not explain the sign; nearly all actives have a fitted effect of over 65% in size
Target sequence (P80244 whole entry, looked up): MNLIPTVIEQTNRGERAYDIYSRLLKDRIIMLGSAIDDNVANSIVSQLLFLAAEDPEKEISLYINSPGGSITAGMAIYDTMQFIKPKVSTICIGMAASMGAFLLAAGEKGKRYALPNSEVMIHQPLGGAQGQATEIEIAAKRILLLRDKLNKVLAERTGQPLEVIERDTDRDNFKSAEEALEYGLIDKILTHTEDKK
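Buffer: 100 mM Tris/HCl pH8, 100 mM KCl, 0.05% low protease BSA, 2.5% glycerol, 0.01% Tween-20. ClpP 10 microg/mL final; 20 min RT; delta FRET normalized to ADEP and DMSO controls.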
D3 ag: agonists of human D3 dopamine receptor. max activation, %. P35462. D3R DiscoveRx beta-arrestin cells, luminescence, 90 min. hit rate 0.58% among 410,000; in the data active means max activation above about 30%
Target sequence (P35462 whole entry, looked up): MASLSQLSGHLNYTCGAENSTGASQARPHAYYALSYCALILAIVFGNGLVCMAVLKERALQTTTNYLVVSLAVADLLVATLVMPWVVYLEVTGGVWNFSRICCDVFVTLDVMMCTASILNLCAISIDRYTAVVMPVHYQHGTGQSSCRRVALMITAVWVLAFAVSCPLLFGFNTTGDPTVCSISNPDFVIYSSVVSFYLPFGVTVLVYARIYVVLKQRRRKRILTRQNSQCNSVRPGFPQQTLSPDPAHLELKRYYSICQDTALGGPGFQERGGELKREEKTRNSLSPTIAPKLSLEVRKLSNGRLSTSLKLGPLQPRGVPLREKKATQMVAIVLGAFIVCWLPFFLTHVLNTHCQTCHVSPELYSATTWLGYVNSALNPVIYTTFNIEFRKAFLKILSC
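Cells at 1500/well, incubated overnight, then treated with pinned compounds (dopamine as control) for 90 min at 37 degrees C. DiscoveRx reagent added for 30 - 60 minutes at room temperature; luminescence read.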
D3 antag: blocks the human D3 dopamine receptor; hit rate 2.5% among 360,000; AID 652054; max response, negative = inhibition, %; D3R cells, DiscoveRx beta-arrestin luminescence, antagonist mode; active compounds read low; P35462; in the data active means max response below about -50%; inconclusive means no clear call, values can overlap the other calls
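Cells expressing the human receptor were seeded at 1500 cells/well, incubated overnight at 37 degrees C in 5% CO2, then exposed to library compounds with dopamine controls for 90 minutes at 37 degrees C before luminescent detection.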
TDP1 cell noCPT: qHTS for Inhibitors of human tyrosyl-DNA phosphodiesterase 1 (TDP1): qHTS in cells in absence of CPT; DT40 Tdp1-/- hTDP1 cells, no CPT, ATP luminescence, 48 h; Potency, µM (titrated, usually from 46.2 µM), usual class: inhibitors; hit rate 15% among 420,000; AID 686978, 2013; further: nearly all actives have a fitted effect of over 55% in size
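Compound effects on proliferation are scored in DT40 Tdp1-/-;hTDP1 cells in the absence of CPT. ATP levels (CellTiter-Glo luminescence) are recorded after a ≥48 hr, 37 °C incubation.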
Numbers stand for hits; [ ] = remark or other dose. A selection: hits, their analogues and other compounds. The true share with any hit is near 21%. Unless noted, the call rests on the fitted dose curve; in most records, active means well fitted inhibition curve with a large enough effect; inconclusive means small, poorly fitted or top-dose-only effect; inactive means flat fitted curve, though single readings scatter.

Results for Cc1ccccc1-c1noc(-c2ccc(NC3CCCC3)c([N+](=O)[O-])c2)n1 ?
TDP1 cell CPT: inactive; ClpP mod: inactive; D3 ag: inactive; TDP1 cell noCPT: inactive

What do the screens show for `CCC(c1nnnn1Cc1ccco1)N(Cc1cc2cc(C)cc(C)c2[nH]c1=O)CC1CCCO1` (configuration not stated)?
IL-1B inflam inh: inactive; TDP1 cell CPT: 15µM; ClpP mod: inconclusive; D3 ag: inactive; D3 antag: inactive; TDP1 cell noCPT: 18µM

How did O=C(Nc1ccccc1N1CCOCC1)c1cccc2c(Br)cccc12 do in these assays?
IL-1B inflam inh: inactive; TDP1 cell CPT: inconclusive; ClpP mod: inactive; D3 ag: inactive; D3 antag: inactive; TDP1 cell noCPT: 18.4µM

What do the screens show for `CC(=O)N=c1nc(-c2ccccc2)n(-c2ccccc2)s1`?
TDP1 cell CPT: inactive; ClpP mod: inactive; TDP1 cell noCPT: inconclusive

How did O=S(=O)(Nc1cccc(-n2cnnn2)c1)c1cc(Br)ccc1Br do in these assays?
IL-1B inflam inh: inactive; TDP1 cell CPT: inactive; ClpP mod: inactive; D3 ag: inactive; D3 antag: inactive; TDP1 cell noCPT: inactive

What do the screens show for `CC(=O)c1ccc(N2CCN(Cc3nc(Cc4ccccc4)no3)CC2)cc1`?
IL-1B inflam inh: inactive; TDP1 cell CPT: inconclusive; ClpP mod: inactive; D3 ag: inactive; D3 antag: inactive; TDP1 cell noCPT: 16µM

What do the screens show for `CCN(CC)CCCNC(=O)CC1Oc2ccc(C)cc2NC1=O` (configuration not stated)?
IL-1B inflam inh: inactive; TDP1 cell CPT: inactive; ClpP mod: inactive; D3 ag: inactive; D3 antag: inactive; TDP1 cell noCPT: inactive

Results for O=C(NCc1ccncc1)C(=O)Nc1nc(C23CC4CC(CC(C4)C2)C3)cs1 ?
IL-1B inflam inh: inactive; TDP1 cell CPT: 20.6µM; ClpP mod: inactive; D3 ag: inactive; D3 antag: inactive; TDP1 cell noCPT: 20.6µM

How did Cc1ccc(NC(=O)c2c(NC(=O)c3ccccc3)sc3c2CCC3)cc1 do in these assays?
TDP1 cell CPT: inactive; ClpP mod: inactive; D3 ag: inactive; TDP1 cell noCPT: inactive

Results for COc1cc2c(cc1OC)C(c1cc3cc4c(cc3[nH]c1=O)OCO4)N(C(=O)C1CC1)CC2 (configuration not stated) ?
IL-1B inflam inh: inactive; TDP1 cell CPT: inactive; ClpP mod: 25.1µM; D3 ag: inactive; D3 antag: inactive; TDP1 cell noCPT: inactive

Results for CC1(C(=O)NCCc2c[nH]c3ccccc23)CCN1CC1CCCCC1 (configuration not stated) ?
IL-1B inflam inh: inactive; TDP1 cell CPT: inconclusive; ClpP mod: inactive; D3 ag: inactive; D3 antag: inactive; TDP1 cell noCPT: inconclusive

Results for c1coc(CNc2nc[n+]3c4c2ncn4CC3)c1 ?
TDP1 cell CPT: inactive; ClpP mod: inactive; TDP1 cell noCPT: inactive

What do the screens show for `COc1ccccc1NS(=O)(=O)c1cc(N/C(=N/S(=O)(=O)c2ccccc2)c2ccc(F)cc2)ccc1Cl`?
IL-1B inflam inh: inconclusive; ClpP mod: inactive; D3 ag: inactive; D3 antag: inactive; TDP1 cell noCPT: 21µM

How did COc1ccc(/C=C2\SC(N3CCCCC3)=NC2=O)cc1OC do in these assays?
IL-1B inflam inh: inactive; TDP1 cell CPT: inactive; D3 ag: inactive; D3 antag: inactive; TDP1 cell noCPT: 21µM

How did CCn1cc(CN2CCCC(CNS(=O)(=O)c3cccc4cccnc34)C2)cn1 (configuration not stated) do in these assays?
IL-1B inflam inh: inactive; TDP1 cell CPT: inactive; ClpP mod: inactive; D3 ag: inactive; D3 antag: inactive; TDP1 cell noCPT: inactive

What do the screens show for `Cc1cc(C(=O)N/N=C/C=C/c2ccccc2[N+](=O)[O-])c(C)o1`?
IL-1B inflam inh: inactive; TDP1 cell CPT: inactive; ClpP mod: inactive; D3 ag: inactive; D3 antag: inactive; TDP1 cell noCPT: inactive

What do the screens show for `O=C(COc1ccc(Cl)cc1Cl)N/N=C/c1ccc[nH]1`?
IL-1B inflam inh: inactive; TDP1 cell CPT: inconclusive; ClpP mod: inactive; D3 ag: inactive; D3 antag: inactive; TDP1 cell noCPT: inconclusive

Results for O=C1c2ccccc2-c2nc3ccccc3cc21 ?
IL-1B inflam inh: inactive; TDP1 cell CPT: inconclusive; ClpP mod: inactive; D3 ag: inactive; D3 antag: inactive; TDP1 cell noCPT: inconclusive

Results for CCOc1ccc(NC(=O)N(Cc2cn(CC)c3ccccc23)C2CCCCCC2)cc1 ?
TDP1 cell CPT: 9.2µM; ClpP mod: inactive; D3 ag: inactive; TDP1 cell noCPT: 21µM

What do the screens show for `CCN(CC)S(=O)(=O)c1ccc(Oc2ccc(S(=O)(=O)N(CC)CC)cc2)cc1`?
IL-1B inflam inh: inconclusive; TDP1 cell CPT: 18µM; ClpP mod: inactive; D3 ag: inactive; D3 antag: inactive; TDP1 cell noCPT: 5.8µM

Results for CCc1ccccc1N(C)S(=O)(=O)c1ccc2[nH]cc(C(=O)NCCOC)c(=O)c2c1 ?
TDP1 cell CPT: inconclusive; ClpP mod: 28.2µM; D3 ag: inactive; TDP1 cell noCPT: inconclusive

How did COc1ccc(C)c2sc(N(CCCN(C)C)C(=O)c3ccc(S(=O)(=O)N4CCc5ccccc5C4)cc3)nc12 do in these assays?
IL-1B inflam inh: -95.6; TDP1 cell CPT: 2.91µM; ClpP mod: inactive; D3 ag: inactive; D3 antag: inactive; TDP1 cell noCPT: 2.31µM

Results for O=C(NNc1nc2ccc(Cl)cc2s1)c1cc(-c2cccs2)nc2ccccc12 ?
IL-1B inflam inh: inactive; TDP1 cell CPT: 2.59µM; ClpP mod: inactive; D3 ag: 42.5; D3 antag: inactive; TDP1 cell noCPT: 5.17µM

What do the screens show for `COc1ccc2c(c1)OC(C)CN(CCNC(=O)C1CCOC1)C2` (configuration not stated)?
TDP1 cell CPT: inactive[9.04 µM]; TDP1 cell noCPT: inactive

What do the screens show for `Cc1ccc(S(=O)(=O)Nc2ccc(S(=O)(=O)Nc3nccs3)cc2)cc1C`?
IL-1B inflam inh: inactive; TDP1 cell CPT: inactive; D3 ag: inactive; D3 antag: inactive; TDP1 cell noCPT: inactive

Results for CCc1ccc(NCc2cc3cc4c(cc3n(CC(=O)Nc3ccc(Cl)cc3)c2=O)OCO4)cc1 ?
ClpP mod: inactive; D3 ag: inactive

Results for COc1ccc2ccccc2c1CNCCN1CCOCC1 ?
IL-1B inflam inh: inactive; TDP1 cell CPT: inactive; ClpP mod: inactive; D3 ag: inactive; D3 antag: inactive; TDP1 cell noCPT: inactive
